Source: PubChem BioAssay (EPA / NIEHS)
Inconclusive results are not listed. Calls of active or inactive are those of the source. Rule for the calls, unless noted: active = hit-call score of the fitted dose curve at least 0.9, where 1 is the maximum; inactive = score below 0.9.

What was measured:
[1] = IUF_NPC1_viability_72hr: Viability Assessment at 72 hours in the Leibniz Research Institute for Environmental Medicine (IUF) Neural Progenitor Cell Proliferation Assay (NPC1) (AID 2284209)
In short: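 Human fetal-cortex neural progenitor spheres (0.25–0.35 mm, one per well) grown in EGF/FGF proliferation medium at 37C, pH 7.2-7.6, exposed 72 h without renewal; viability read as alamar blue resazurin-to-resorufin fluorescence relative to DMSO.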

[2] = CCTE_Mundy_HCI_Cortical_Synap_Neur_Matur_NeuriteSpotCountPerNeuriteLength: CCTE's Synaptogenesis and Neurite Maturation Assay in rat cortical cells for Neurite Spot Count per Neurite Length, Mundy Lab (AID 2284210)
In short: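 Rat primary cortical cultures, AraC added at DIV 5 to suppress glia; chemical exposure from DIV 7 to DIV 12. Fixed cells stained for MAP2 and synaptophysin plus Hoechst; synaptophysin puncta per neurite length quantified by high-content imaging, relative to DMSO.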

[3] = CCTE_Mundy_HCI_Cortical_NOG_NeuriteLength: CCTE's Neurite Outgrowth Assay in rat cortical cells for Neurite Length, Mundy Lab (AID 2284213)
In short: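 Neurite length was read by high-content imaging of βIII-tubulin-labelled neurites in rat primary cortical cultures. Activity was fitted relative to DMSO.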

[4] = CCTE_Mundy_HCI_Cortical_Synap_Neur_Matur_NeuriteLength: CCTE's Synaptogenesis and Neurite Maturation Assay in rat cortical cells for Neurite Length, Mundy Lab (AID 2284214)
In short: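 Rat primary cortical cells were plated, treated with AraC at DIV 5 to arrest glial growth, then chemical-dosed with media change at DIV 7 through DIV 12. Fixed cells stained for MAP2, synaptophysin and Hoechst; neurite length quantified by high-content imaging.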

[5] = CCTE_Mundy_HCI_Cortical_Synap_Neur_Matur_NeuriteSpotCountPerNeuron: CCTE's Synaptogenesis and Neurite Maturation Assay in rat cortical cells for Neurite Spot Count per Neuron Count, Mundy Lab (AID 2284215)
In short: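 Synapse density is scored as synaptophysin spots along neurites per neuron in fixed rat cortical neurons, measured at DIV 12 after chemical dosing at DIV 7. DMSO is the negative control and activity baseline.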

[6] = CCTE_Mundy_HCI_Cortical_Synap_Neur_Matur_SynapseCount: CCTE's Synaptogenesis and Neurite Maturation Assay in rat cortical cells for Synapse Count, Mundy Lab (AID 2284218)
In short: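 Rat primary cortical cells in 96-well plates received AraC at DIV 5 and were dosed with chemicals at DIV 7 with media change, through DIV 12 (288.33 h). Synapses per neuron counted by high-content imaging of MAP2/synaptophysin/Hoechst staining, versus DMSO baseline.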

[7] = CCTE_Mundy_HCI_hN2_NOG_NeuriteCount: CCTE's Neurite Outgrowth Assay in human hN2 cells for Neurite Count, Mundy Lab (AID 2284219; active = hit-call score of the fitted dose curve at least 0.9, where 1 is the maximum)
In short: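 In this morphology assay, hNP1-derived neurons received test chemical 2 h post-plating and were fixed two days later in warm paraformaldehyde/sucrose containing Hoechst 33342. Neurites, labelled by rabbit anti-βIII-tubulin (1:800) and Alexa Fluor-488 (1:500), were counted automatically.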

[8] = CCTE_Mundy_HCI_hN2_NOG_NeuriteLength: CCTE's Neurite Outgrowth Assay in human hN2 cells for Neurite Length, Mundy Lab (AID 2284220; active = hit-call score of the fitted dose curve at least 0.9, where 1 is the maximum)
In short: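 Read-out is neurite length from high-content imaging of βIII-tubulin/Alexa Fluor-488-labelled neurons, referenced to DMSO controls.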

[9] = CCTE_Mundy_HCI_hN2_NOG_NeuronCount: CCTE's Neurite Outgrowth Assay in human hN2 cells for Neuron Count, Mundy Lab (AID 2284221; active = hit-call score of the fitted dose curve at least 0.9, where 1 is the maximum)
In short: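 Read-out is the number of betaIII-tubulin-positive neurons imaged by automated high-content analysis, with DMSO as negative control.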

[10] = CCTE_Mundy_HCI_Cortical_Synap_Neur_Matur_CellBodySpotCount: CCTE's Synaptogenesis and Neurite Maturation Assay in rat cortical cells for Cell Body Spot Count, Mundy Lab (AID 2284223)
In short: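 Synapse number at neuronal cell bodies was quantified as synaptophysin puncta per neuron in rat cortical cultures exposed from DIV 7 to DIV 12. Values were normalised to DMSO.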

[11] = UKN4_HCS_LUHMES_cell_viability: Viability Assessment in the University of Konstanz (UKN) Leist Lab Neurite Outgrowth Assay in human LUHMES cells (UKN4) (AID 2284232)
In short: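 LUHMES cells differentiated 2 days, replated without cAMP/GDNF, then exposed to compounds for 24 h from attachment. Viability read by high-content fluorescence imaging after 30 min live-staining with H-33342 and calcein-AM; bidirectional fit relative to DMSO baseline.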

[12] = UKN2_HCS_IMR90_cell_viability: Viability Assessment in the University of Konstanz (UKN) Leist Lab Neural Crest Cell Migration Assay in human induced IMR90 Pluripotent Stem Cells (UKN2) (AID 2284233);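 note: viability of neural crest cells differentiated from IMR90 iPSC measured by calcein-AM fluorescence imaging; cells exposed to compound for 24 h after a 24 h migration phase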
In short: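 Neural crest cells derived from IMR90 iPSC migrate into a stopper-free zone for 24 h in EGF/FGF medium, then are exposed to compound for 24 h. Viability assessed by calcein-AM and Hoechst staining with high-content imaging, fitted bidirectionally versus DMSO.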

[13] = CCTE_Mundy_HCI_Cortical_NOG_NeuronCount: CCTE's Neurite Outgrowth Assay in rat cortical cells for Neuron Count, Mundy Lab (AID 2284236; active = hit-call score of the fitted dose curve at least 0.9, where 1 is the maximum;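 note: neurons counted by imaging betaIII-tubulin and Hoechst stained cortical cells; cells exposed to compound for about 48 hours before fixation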)
In short: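 Read-out: neuron number by high-content imaging of betaIII-tubulin (Alexa Fluor-488) and Hoechst-labelled rat primary cortical cells.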

[14] = CCTE_Mundy_HCI_hNP1_Casp3_7: CCTE's Caspase-Glo 3/7 Assay in human neuroprogenitor cells for Apoptosis, Mundy Lab (AID 2284240)
In short: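 Luminescent caspase-3/7 readout, 26.5 h post-dose, in human neural progenitor cells from WA09 embryonic stem cells. Cells grew 40–44 h at 37 °C, 5% CO2 before chemical addition. Activity analysed as signal increase over DMSO baseline.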

[15] = IUF_NPC2c_oligodendrocyte_migration_120hr: Leibniz Research Institute for Environmental Medicine (IUF) 120-hour Neural Progenitor Cell Migration Assay for Oligodendrocyte Migration (NPC2c) (AID 2284297);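 note: O4-positive oligodendrocyte migration distance divided by radial glia migration distance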
In short: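 Primary hNPC spheres migrating on extracellular matrix, exposed five days to a 7-point dilution series with solvent control. Oligodendrocyte migration was scored by high-content imaging of O4 immunostaining and expressed relative to radial glia distance.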

[16] = IUF_NPC2a_radial_glia_migration_120hr: Leibniz Research Institute for Environmental Medicine (IUF) 120-hour Neural Progenitor Cell Migration Assay for Radial Glia Migration (NPC2a) (AID 2284298)
In short: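 In this multiplexed test, fetal hNPC spheres migrate radially on poly-D-lysine/laminin in N2 medium (37C, 5% CO2, pH 7.2-7.6) under continuous compound exposure over five days. Migration is scored at 120 h from automated Hoechst nuclear imaging.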

[17] = IUF_NPC2a_radial_glia_migration_72hr: Leibniz Research Institute for Environmental Medicine (IUF) 72-hour Neural Progenitor Cell Migration Assay for Radial Glia Migration (NPC2a) (AID 2284299)
In short: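 Human fetal cortex (GW 16-19) neural progenitor spheres, 0.3 mm, plated on poly-D-lysine/laminin in N2 differentiation medium with compound from day 0. Radial glia migration distance (um, sphere core edge to migration edge) measured manually in four directions on 72 h brightfield images; well mean used.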

[18] = IUF_NPC2b_neuronal_migration_120hr: Leibniz Research Institute for Environmental Medicine (IUF) 120-hour Neural Progenitor Cell Migration Assay for Neuron Migration (NPC2b) (AID 2284300)
In short: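 Neurons identified by TUBB3 immunostaining and Hoechst nuclei; migration distance measured automatically on fixed wells at 120 h, normalized to glia migration. Exposure spanned five days of differentiation in N2 medium, seven test concentrations.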

[19] = IUF_NPC3_neuronal_differentiation_120hr: Leibniz Research Institute for Environmental Medicine (IUF) 120-hour Neuronal Differentiation Assay (NPC3) (AID 2284301)
In short: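 Human fetal (GW 16-19) neural progenitor spheres (0.3 mm) plated on poly-D-lysine/laminin in N2 differentiation medium, exposed 120 h at 37C with half-medium renewal day 3; 7 concentrations. TUBB3+ cells as % of Hoechst nuclei, CNN-identified; DMSO baseline.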

[20] = IUF_NPC4_neurite_length_120hr: Leibniz Research Institute for Environmental Medicine (IUF) 120-hour Neuronal Morphology Assay for Neurite Length (NPC4) (AID 2284302)
In short: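 Human fetal neural progenitor spheres (0.3 mm) plated on poly-D-lysine/laminin in N2 differentiation medium, exposed from day 0 for 120 h with half-medium refresh at day 3, 37C. Mean neurite length (um) of TUBB3-positive neurons from skeletonized immunostaining images; DMSO ≤0.1%.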

[21] = IUF_NPC5_oligodendrocyte_differentiation_120hr: Leibniz Research Institute for Environmental Medicine (IUF) 120-hour Oligodendrocyte Differentiation Assay (NPC5) (AID 2284304; active = hit-call score of the fitted dose curve at least 0.9, where 1 is the maximum;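 note: primary human fetal neural progenitor spheres plated to migrate and differentiate; share of O4-positive cells among Hoechst nuclei found by CNN image analysis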)
In short: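 Human primary NPC neurospheres migrating and differentiating on laminin for 120 h under continuous compound exposure (serial dilution, solvent control). Endpoint: percent O4+ oligodendrocytes among Hoechst nuclei, detected by CNN image analysis, with DMSO as negative control.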

[22] = IUF_NPC4_neurite_area_120hr: Leibniz Research Institute for Environmental Medicine (IUF) 120-hour Neuronal Morphology Assay for Neurite Area (NPC4) (AID 2284305; active = hit-call score of the fitted dose curve at least 0.9, where 1 is the maximum)
In short: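 Human fetal neural progenitor spheres (0.3 mm) plated on poly-D-lysine/laminin in N2 differentiation medium, exposed 120 h (7 concentrations, DMSO ≤0.1%, half-medium refresh day 3). Fixed, TUBB3 immunostained; mean neurite area per neuron by Omnisphero skeletonization.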

[23] = IUF_NPC2-5_cytotoxicity_72hr: Cytotoxicity Assessment at 72 hours in the Leibniz Research Institute for Environmental Medicine (IUF) Neural Progenitor Cell Migration and Differentiation Assay for Cytotoxicity (NPC2-5) (AID 2284306; active = hit-call score of the fitted dose curve at least 0.9, where 1 is the maximum;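 note: LDH release into supernatant measured by resorufin fluorescence marking membrane damage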)
In short: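 Human fetal primary neural progenitor spheres (0.3 mm) plated on poly-D-lysine/laminin in N2 differentiation medium, exposed from day 0 at 37C. LDH-dependent resazurin-to-resorufin fluorescence in supernatant at 72 h; 7 concentrations, DMSO at most 0.1%.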

[24] = IUF_NPC2-5_cytotoxicity_120hr: Cytotoxicity Assessment at 120 hours in the Leibniz Research Institute for Environmental Medicine (IUF) Neural Progenitor Cell Migration and Differentiation Assay (NPC2-5) (AID 2284307; active = hit-call score of the fitted dose curve at least 0.9, where 1 is the maximum)
In short: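 Fluorescence (RFU) from LDH-driven resazurin reduction in medium supernatants measured loss of membrane integrity after 120 h of compound exposure of differentiating primary human neural progenitor spheres on an extracellular matrix.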

[25] = IUF_NPC2-5_cell_number_120hr: Cell Number Assessment at 120 hours in the Leibniz Research Institute for Environmental Medicine (IUF) Neural Progenitor Cell Migration and Differentiation Assay (NPC2-5) (AID 2284308);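 note: count of Hoechst-stained nuclei in migration zone around plated human neural progenitor spheres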
In short: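 Cell number is taken as all Hoechst-positive nuclei detected in the area into which cells migrate out of the sphere, scored at 120 h and referenced to DMSO solvent control, which was kept at no more than 0.1%.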

[26] = IUF_NPC2-5_viability_120hr: Viability Assessment at 120 hours in the Leibniz Research Institute for Environmental Medicine (IUF) Neural Progenitor Cell Migration and Differentiation Assay (NPC2-5) (AID 2284312)
In short: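 Human fetal neural progenitor spheres (0.3 mm) plated on poly-D-lysine/laminin in N2 differentiation medium, exposed 120 h with half-medium refresh at day 3. Viability by alamar blue resazurin fluorescence; 7 concentrations, DMSO max 0.1%.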

Measured: outcome

CC(C)(C)NCC(O)c1cc(O)cc(O)c1 (stereo unspecified)
inactive: all assays above
